# In PubChem BioAssay (NCATS):
# Active and inactive are the calls of the source. Calls follow the shape of the full dose curve.
# Test: qHTS drug screen for cell cycle checkpoint inhibitors in PARPi-resistant BRCA-mutant ovarian cancer cell lines. (AID 1963452)
# Details: PEO1/OlaR viability, CellTiter-Glo luminescence, 96 h; for Z-AUC: stronger effect = lower value
# From the text: Women's Malignancies Branch, Center for Cancer Research (CCR),
# National Cancer Institute (NCI), National Institutes of Health (NIH), Bethesda, MD
# Poly (ADP-ribose) polymerase inhibitors (PARPis) have changed the treatment paradigm in breast cancer gene (BRCA) - mutant high-grade serous ovarian carcinoma (HGSC). However, most patients eventually develop resistance to PARPis, highlighting an unmet need for improved therapeutic strategies. Using high-throughput drug screens, we identified ataxia telangiectasia and rad3-related protein/checkpoint kinase 1 (CHK1) pathway inhibitors as cytotoxic and further validated the activity of the CHK1 inhibitor (CHK1i) prexasertib in PARPi-sensitive and -resistant BRCA-mutant HGSC cells and xenograft mouse models. CHK1i monotherapy induced DNA damage, apoptosis, and tumor size reduction. We then conducted a phase 2 study (NCT02203513) of prexasertib in patients with BRCA-mutant HGSC. The treatment was well tolerated but yielded an objective response rate of 6% (1 of 17; one partial response) in patients with previous PARPi treatment. […] BRCA reversion mutation in previously PARPi-treated BRCA-mutant patients was not associated with resistance to CHK1i.
# Among others, 1082 oncology drugs, both approved and investigational, were prioritized based on their status in clinical trial development. […] Drugs with average Z-AUC values less than -1.0 in all three cell lines were classified as "hits" resulting in 151 oncology drug hits. The screen also confirmed cross-resistance between olaparib and other PARPis (rucaparib, niraparib, and talazoparib) in PARPi-resistant PEO1/OlaR and PEO4.
# [1] G. L. Lin, K. M. Wilson, M. Ceribelli, B. Z. Stanton, P. J. Woo, S. Kreimer, E. Y. Qin, X. Zhang, J. Lennon, S. Nagaraja, P. J. Morris, M. Quezada, S. M. Gillespie, D. Y. Duveau, A. M. Michalowski, P. Shinn, R. Guha, M. Ferrer, C. Klumpp-Thomas, S. Michael, C. McKnight, P. Minhas, Z. Itkin, E. H. Raabe, L. Chen, R. Ghanem, A. C. Geraghty, L. Ni, K. I. Andreasson, N. A. Vitanza, K. E.Warren, C. J. Thomas, M. Monje, Therapeutic strategies for diffuse midline glioma from high-throughput combination drug screening. Sci. Transl. Med. 11, (2019).
# [2] T. M. Yamamoto, A. McMellen, Z. L. Watson, J. Aguilera, R. Ferguson, E. Nurmemmedov, T. Thakar, G. L. Moldovan, H. Kim, D. M. Cittelly, A. M. Joglar, E. P. Brennecke, H. Wilson, K. Behbakht, M. J. Sikora, B. G. Bitler, Activation of Wnt signaling promotes olaparib resistant ovarian cancer. Mol. Carcinog. 58, 1770 - 1782 (2019).
# PROTOCOL TABLE (as described by Inglese J, Shamu CE and Guy RK. 2007)
# SEQUENCE No. (e.g., 1, 2, 3, etc.); […] (e.g., Cells, Incubation, Reagent, etc.); VALUE; DESCRIPTION.
# 1; Compounds; 20nL; 1536-well white tissue culture-treated plates.
# 2; Cells; 5 uL; PEO1, PEO4, and PEO1/OlaR cells at 600 cells per well.
# 3; Incubation; 96 hr; 37C, 95% humidity, 5% CO2.
# 4; Reagent; 3 uL; CellTiter-Glo (Promega).
# 5; Incubation; 15 min; room temperature.
# 6; Detection; Luminescence, PHERAstar (BMG Labtech) plate reader.
# NOTES (numbers refer to Sequence numbers above)
# 1. MIPE 5.0 compounds were acoustically dispensed by Echo Acoustic Liquid Handler (Beckman Coulter Life Sciences). Each compound was plated at an 11-point concentration range with 1:3 dilution. Bortezomib, a proteasome inhibitor (final concentration, 20 uM), was used as a positive.
# 2. PEO1, PEO4, and PEO1/OlaR were trypsinized and dispensed in 5 uLof growth medium using a Multidrop Combi dispenser at a density of 600 cells per well to allow compounds to be present during the exponential growth phase.
# 3. Plates were incubated for 96 hours at standard incubator conditions and covered by a stainless steel gasketed lid to prevent evaporation.
# 4. Three microliters of CellTiter-Glo (Promega) were added to each well.
# 5. Plates were incubated at room temperature for 15 min with a stainless-steel lid in place.
# 6. Luminescence readings were taken using PHERAstar (BMG Labtech). […]
# [1] = measured here: PEO1 parental Z-AUC
# Potency is read from the fitted curve at half-maximal effect.
Structure (SMILES),Potency,Z-AUC [1],Z-AUC (measured here: PEO4 Z-AUC),Z-AUC
COc1cc(C(=O)NC2CCN(C)CC2)c(F)cc1Nc1ncc2c(n1)N(C1CCCC1)CC(F)(F)C(=O)N2C,245 nM (active),-2.61,-2.16,–
O=C(/C=C\n1cnc(-c2cc(C(F)(F)F)cc(C(F)(F)F)c2)n1)N1CC(F)(F)C1,–,-1.85,-1.38,-0.848 (inactive)
CCCCNc1ncc2c(-c3ccc(F)cc3)nn(CC3CCC(N)CC3)c2n1 (configuration not stated),–,-0.901,-1.35,-1.02 (inactive)
COc1c(Nc2ncc(Cl)c(N[C@H]3[C@@H](C(N)=O)[C@@H]4C=C[C@H]3C4)n2)ccc2c1CC[C@@H](N1CCOCC1)CC2,–,0.18,0.103,0.583 (inactive)
CCCN1CCN(c2ccc(C(=O)NC3(C(=O)NCC#N)CCCCC3)cc2)CC1,–,0.728,0.558,0.959 (inactive)
COC(=O)N(C)c1c(N)nc(-c2nn(Cc3ccccc3F)c3ncccc23)nc1N,–,0.888,0.894,0.294 (inactive)
Cc1c(C(=O)N2CCOc3ccc(-c4ccc(N)nc4)cc3C2)ccc(S(C)(=O)=O)c1F,–,0.561,0.378,0.331 (inactive)
COCCOc1cnc2ccn([C@H](C)c3nnc4c(F)cc(-c5cnn(C)c5)cn34)c(=O)c2c1,–,0.929,1.44,1.14 (inactive)
CC[C@@](C)(Nc1ccnc(-c2c[nH]c3ncccc23)n1)C(=O)NCC(F)(F)F,–,-0.201,-0.4,-1.18 (inactive)
CC(C)[C@@H](CS(=O)(=O)C(C)C)N1C(=O)[C@@](C)(CC(=O)O)C[C@H](c2cccc(Cl)c2)[C@H]1c1ccc(Cl)cc1,–,1.37,1.87,1.18 (inactive)
Cc1ccc(S(=O)(=O)Cc2nc(-c3ccc(C(=O)NCc4cccnc4)cc3)oc2C)cc1,–,-3.12,-2.76,-1.97 (inactive)
CN1CCN(C(=O)c2ccc3cc(CCNc4ncnc5ccc(C#N)cc45)ccc3c2)CC1,–,-0.289,-0.499,-0.0214 (inactive)
COc1ncc(Nc2ncc([C@H](C)N3CCN(S(C)(=O)=O)CC3)cc2-c2nc(C)nc(N)n2)cc1F,–,-0.0225,-0.164,-0.261 (inactive)
COCCN1CCN(Cc2ccc(-c3n[nH]c4c3C(=O)c3c(NC(=O)NN5CCOCC5)cccc3-4)cc2)CC1,–,0.701,0.00286,0.43 (inactive)
